# RAM network inh – blocks the yeast RAM network | S. cerevisiae dse1pr::URA3 reporter, 5-FOA growth OD615, 2 d; analog-sensitive cbk1-as2 kinase mutant strain | inhibition, % at 50 µM | 1.8% of 190,000 active;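 active = inhibition above a set limit, 3 SD over mean compound inhibition, cut at about 8.4% in these data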;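 also: inhibition rescues growth on 5-FOA so higher OD means more RAM inhibition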
# Lmaj promast – inhibitors of Leishmania major promastigote growth; 9% of 200,000 active; inhibition, % at 10 µM; AID 1063; Leishmania major promastigotes, resazurin fluorescence viability; in the data active = inhibition above about 50%;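 also: promastigotes grown with compound for 44 hours at 28 °C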
# CHOP inh – inhibitors of CHOP induction in ER stress response; CHO-K1 CHOP-promoter luciferase, tunicamycin-induced, 15-18 h; inhibition, % at 10 µM; 3.8% of 220,000 active; AID 2732;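 active = compounds that reduced the stress-induced luciferase reporter signal by more than about 70% of percent inhibition, limit read from the data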
# WT yeast gro inh – growth inhibition of WT yeast, mitochondrial fusion screen; mitochondrial fusion phenotypic screen, WT strain; inhibition, % at 10 µM; 2.1% of 190,000 active; in the data active = inhibition above about 58%; tested in S. cerevisiae
# Numbers stand for hits; i = inactive; nt = no result shown. Most compounds without a hit are left out; they make up all but 13% or so of the library.
SMILES,RAM network inh,Lmaj promast,CHOP inh,WT yeast gro inh
Cc1ccc(NC(=S)NCCC(c2ccccc2)c2ccccc2)c(C)c1,i,66,i,65
O=C(NC1CCN(Cc2ccccc2)CC1)c1ccc(S(=O)(=O)NCc2ccco2)cc1,i,78,i,i
CCCC(=O)Nc1cc(-c2cn3cccnc3n2)ccc1OC,i,63,i,i
CCCn1cnc2c(=S)nc(N)[nH]c21,nt,nt,i,nt
O=C(O)/C=C/c1cn(Cc2ccccc2Cl)nc1-c1ccccc1,nt,nt,i,nt
Cc1nn(-c2ccccc2)c(Cl)c1C(=O)NCc1cccs1,i,i,i,i
Cc1ccc(-c2cc(C(=O)Nc3ccc(S(=O)(=O)Nc4cc(C)on4)cc3)c3ccccc3n2)c(C)c1,i,i,i,i
Cc1ccc(N=c2ssnc2Cl)cc1,i,i,i,i
COc1ccc(-c2[nH]ncc2-c2nc(C)cs2)c(O)c1,i,i,i,i
O=C(C[n+]1cccc2ccccc21)c1ccc(NC(=O)c2ccccc2)cc1,i,i,i,i
O=C(COC(=O)c1ccc(Cl)nc1)Nc1ncc(Cl)cc1Cl,i,i,i,i
COc1ccc(-c2cn3c(C)c(C(=O)Nc4cccc(C)n4)sc3n2)cc1,i,96,i,i
N/C(Cc1nc(-c2ccc(Cl)cc2)cs1)=N/O,nt,nt,i,nt
C=CCOc1ccc2c(c1)c(=O)cc(C(=O)O)n2CC,nt,nt,i,nt
O=C(COc1ccccc1)N(CCc1ccccc1)c1nc(-c2ccc(F)cc2)cs1,i,i,i,i
C=CCNC(=O)/C(C#N)=C/c1c(C)nn(-c2ccccc2)c1Cl,i,99.2,i,i
Cc1cccc(C)c1OCC(=O)OC/C(O)=C(\C#N)c1nc2ccccc2[nH]1,i,i,i,i
CCCN(CCC)C(=O)C1CC(=O)OC12CCCCC2 (stereo not given),i,i,i,i
CCc1sc(NC(C)=O)nc1-c1ccccc1,i,i,i,i
BrC(/C=C\c1ccccc1)=N/Nc1nc(N2CCOCC2)nc(N2CCOCC2)n1,i,i,i,i
COc1ccc2[nH]c(C)c(CCN(Cc3cccs3)C(=S)Nc3cccc(F)c3)c2c1,i,50,i,i
O=C(c1ccc2c(=O)n(C3CCCC3)c(=S)[nH]c2c1)N1CCCCCC1,i,i,i,96
O=C(c1cc2c(s1)-c1ccccc1OC2)N1CCN(c2ccccc2)CC1,i,i,83.0,i
CCc1cccc(CC)c1NC(=O)CSc1nnc(CCC(=O)O)c(=O)[nH]1,i,i,i,i
COC(=O)c1cc(-c2ccc(NC(C)=O)cc2)nc2ccccc12,i,i,i,i
SMILES,RAM network inh,Lmaj promast,CHOP inh,WT yeast gro inh
COc1cc(CNCc2ccccn2)ccc1OCC(N)=O,i,i,i,i
Cc1cc(NC(=O)CCCn2ccc([N+](=O)[O-])n2)n(Cc2ccc(F)cc2)n1,i,i,i,i
CC1CC(=O)N(c2ccc(NCc3ccccc3Cl)c([N+](=O)[O-])c2)C1=O (stereo not given),i,68,i,i
Cc1ccc(S(=O)(=O)NNC(=O)NC23CC4CC(CC(C4)C2)C3)cc1,i,i,i,i
O=C(NC1CCCCC1)C(c1ccc(F)cc1)N(Cc1ccco1)C(=O)c1ccccn1 (stereo not given),i,i,i,i
C=CCSC1=C(C#N)C(c2cccc(OC)c2)CC(=O)N1 (stereo not given),i,i,i,i
C=C(C)Cn1c(C)cc(C)c(S(=O)(=O)c2ccc(C)cc2)c1=O,i,68,i,i
CCC(C)Nc1nc2c(c(=O)n(C)c(=O)n2C)n1Cc1ccc(Cl)cc1 (stereo not given),nt,nt,i,i
C=CSc1sc(Cl)c(N(CC)CC)c1[N+](=O)[O-],i,i,i,i
Fc1ccc(Cn2nnnc2CN2CCN(C3CCCC3)CC2)cc1,i,94,i,i
CCOC(=O)c1c(C)nc2ccc(Cl)cc2c1-c1ccccc1,i,51,82,64
O=C(NCc1ccccc1)NC1CCS(=O)(=O)C1 (stereo not given),i,i,i,i
Cc1cc2ncn(/N=C/c3cccnc3)c2cc1C,i,i,i,61
N=c1c2c(-c3ccccc3)c(-c3ccccc3)n(Cc3ccco3)c2ncn1Cc1ccccc1,i,100,85,nt
Cc1cc(=O)oc2cc(NC(=O)C3CCCC3)ccc12,i,100.5,i,i
CCCOc1ccc(/C(O)=C2/C(=O)C(=O)N(CCCn3ccnc3)C2c2cccnc2)cc1 (stereo not given),nt,nt,i,nt
O=C(CCSc1nc(-c2ccco2)cc(C(F)(F)F)n1)N1CCN(c2ccccc2)CC1,i,i,i,61.8
O=C(N/N=C1\CCCc2ccccc21)c1ccccc1Cl,i,88.2,i,i
O=C(Nc1ccccc1)c1ccccc1Oc1ccc(C(F)(F)F)cc1[N+](=O)[O-],i,i,71.0,i
NNC(=O)[C@H]1C[C@@H]1c1ccccc1,i,i,i,i
Nc1cc(C(F)(F)F)cc2c1SCC(=O)N2,i,i,i,i
Cc1c(CCC(C)C)c(=O)n2c([nH]c3ccccc32)c1C#N,i,99,96,i
Cc1ccc2c(c1)c1c(n2CC(O)Cn2c(C)nc3ccccc32)/C(=N\O)CCC1 (stereo not given),i,58,87,i
C/C(CCN1CCCCc2nc(C)c(C)cc21)=N\OC[C@@H](O)[C@H]1O[C@@H]2OC(C)(C)O[C@@H]2[C@H]1O,i,i,i,i
Cc1nn(Cc2ccccc2)c(Cl)c1/C=C/C(=O)OCC(=O)NC(C)C(C)C (stereo not given),i,i,i,i
SMILES,RAM network inh,Lmaj promast,CHOP inh,WT yeast gro inh
O=C(CCCc1nc2ccccc2s1)N1CCN(S(=O)(=O)c2cccs2)CC1,8.8,i,i,i
O=C(C1CC1)N1CCC(C(O)(c2ccccc2)c2ccccc2)CC1,i,95,i,i
COc1c(C)cc(C(=O)C2CCCN(C(=O)c3ccc4cc[nH]c4c3)C2)cc1C (stereo not given),i,64.6,i,i
O=C(NCC(c1cccnc1)N1CCN(c2ccccc2)CC1)c1ccc2c(c1)OCO2 (stereo not given),i,88,i,i
C/C(=N\NC(=S)Nc1cccc(C)c1)c1cc2ccccc2o1,i,90,i,i
COc1cccc(C(=O)N(Cc2nc(-c3cccc(C)c3)no2)C(C)C)c1OC,i,i,i,i
CC(NC(=O)N(Cc1ccccc1)Cc1ccc2c(c1)OCO2)(C(F)(F)F)C(F)(F)F,i,94,i,i
CC1CCCN(C2=NC(=O)/C(=C/c3cn(-c4ccccc4)nc3-c3cccc(S(=O)(=O)N(C)C)c3)S2)C1 (stereo not given),i,69,i,i
Cc1ccc(Nc2nnc(SCC(=O)NCCN3C(=O)CSC3=O)s2)cc1,i,i,i,i
COc1ccc(OC)c(NC(=S)NCCC(c2ccccc2)c2ccccc2)c1,nt,i,nt,nt
CN(C)CC(O)CN(c1ccccc1)c1ccccc1 (stereo not given),nt,nt,i,nt
CC(C(=O)Nc1cccc(S(=O)(=O)N2CCOCC2)c1)N1CCN(C/C=C/c2ccccc2)CC1 (stereo not given),i,i,i,i
Cc1sc(NC(=O)Cc2ccc3c(c2)OCO3)nc1-c1ccc2c(c1)CCN2C(=O)c1cccc(F)c1,i,91,i,i
Cc1ccc(NC(=O)CSc2nc(-c3ccco3)cc(C(F)(F)F)n2)cc1C,i,i,i,i
CC(Sc1nc(-c2ccccc2)cs1)C(=O)Nc1ccc(Cl)cn1 (stereo not given),9.5,i,i,i
O=C(c1ccc(Cn2c(=S)[nH]c3ccc(Br)cc3c2=O)cc1)N1CCN(C2CCCCC2)CC1,i,i,i,73
COc1cc(Cl)c(C)cc1NC(=O)c1ccc(NS(=O)(=O)c2ccc(F)c(F)c2)cc1,i,i,78.7,i
CCN(CC)S(=O)(=O)c1cccc(NC(=O)COC(=O)C2CC3C=CC2C3)c1 (stereo not given),i,i,i,i
CCCCCOC(=O)c1ccc(NC(=O)c2ccco2)cc1,i,i,82,70

# Screening results (PubChem BioAssay)
